Source: PubChem BioAssay
AmpC inh no detg = AmpC beta-lactamase inhibition without detergent. P00811. AmpC nitrocefin hydrolysis, absorbance 480 nm, 0.0001% Triton. Potency, µM (doses to about 57.1 µM), without a hit: top-dose activity change, negative = inhibition, actives largely listed as inhibitors. actives 0.52% (n = 330,000). AID 485341;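 also: plate controls were no compound for no effect and no enzyme for full effect; nearly all actives have a fitted effect of over 20% in size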
Target sequence (P00811 whole entry, looked up): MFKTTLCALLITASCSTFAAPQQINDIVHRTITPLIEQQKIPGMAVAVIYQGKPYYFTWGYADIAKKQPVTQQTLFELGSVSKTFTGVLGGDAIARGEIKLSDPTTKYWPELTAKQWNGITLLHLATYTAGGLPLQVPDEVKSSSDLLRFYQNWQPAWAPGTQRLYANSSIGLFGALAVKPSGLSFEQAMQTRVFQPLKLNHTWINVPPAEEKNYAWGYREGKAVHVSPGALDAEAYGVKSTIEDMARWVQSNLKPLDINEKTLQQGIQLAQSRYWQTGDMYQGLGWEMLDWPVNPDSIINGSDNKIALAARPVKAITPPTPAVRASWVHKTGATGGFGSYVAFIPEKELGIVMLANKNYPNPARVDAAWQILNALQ
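20 mM phosphate pH 7.0 + 0.01% (detergent screen) or 0.0001% Triton X-100; 5.3 nM AmpC reagent; cpd preinc 15 min RT; nitrocefin (800 uM stock) to start; A480 q20 s × 4 min; Activity was normalised to no-enzyme and no-compound control wells.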
AMA1-RON2 inh = disrupts binding of P. falciparum AMA1 to RON2; actives 0.2% (n = 360,000); AlphaScreen AMA1-biotinylated RON2 peptide binding; AID 720542; Potency, µM (highest dose often 58.2 µM), for the others: at the highest dose activity change, negative = inhibition, actives largely listed as inhibitors;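 also: 0% = vehicle wells and -100% = peptide control; nearly all actives have a fitted effect of over 45% in size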
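AMA1 (3D7) with his tag at 25 nM final met compounds first, then biotinylated RON2 peptide at 25 nM; detection used donor plus acceptor beads, 10 µg/mL apiece, read by AlphaScreen after 30 min at room temperature.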
AmpC detergent = blocks E. coli AmpC beta-lactamase in detergent assay; P00811; AmpC hydrolysis of nitrocefin, absorbance 480 nm, 0.01% Triton; Potency, µM (titrated, usually from 114 µM), inactives show at the top dose activity change, negative = inhibition, most hits filed as inhibitors; actives 0.041% (n = 370,000);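 also: 0% = no-compound wells and -100% = no-enzyme wells; nearly all actives have a fitted effect of over 25% in size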
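AmpC (5.3 nM in the dispensed reagent) in 20 mM phosphate pH 7.0 with 0.01% (detergent screen) or 0.0001% Triton X-100 was preincubated with compounds for 15 min at room temperature. Nitrocefin was then added from an 800 uM solution, and hydrolysis was followed at 480 nm.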
Pf growth 96h = P. falciparum growth inhibition at 96 hours; P. falciparum luciferase reporter growth, 96 h; Potency, µM (doses to about 28.7 µM), for the others: at the top dose activity change, negative = inhibition, actives largely listed as inhibitors; actives 6.9% (n = 320,000); AID 504834; also: % is scaled to controls: 0 for no effect and ±100 for the full control effect
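Plates of compound plus infected erythrocytes (2% hematocrit, 0.05% parasitemia final) incubate 96 hours, 37 C, 5% CO2. Detection reagent added; reduced luminescence from the parasites' luciferase reporter flags inhibition.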
HCV inh = HCV inhibition | actives 3.4% (n = 340,000) | Potency, µM (series often up to 41.8 µM), without a hit: at the highest dose activity change, negative = inhibition, actives largely listed as inhibitors | AID 651820 | Huh7.5.1 HCVcc-Cre infection, luciferase reporter, 44 h; also: % is scaled to controls: 0 for no effect and ±100 for the full control effect
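Reporter virus HCVcc-Cre (~0.5 moi) infects cells exposed to compound; seeding density 1,000 cells/well with 4 h settling beforehand. Luminescence, 15 sec read, taken 44 h post-infection following a 15 min RT substrate incubation.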
Pf growth 48h = P. falciparum growth inhibition at 48 hours (one generation); P. falciparum luciferase growth in erythrocytes, 48 h; Potency, µM (top dose mostly 28.7 µM), for the others: top-dose activity change, negative = inhibition, most hits filed as inhibitors; actives 5.9% (n = 310,000); AID 504832; also: % is scaled to controls: 0 for no effect and ±100 for the full control effect
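A one-generation exposure of luciferase-tagged malaria parasites in RPMI 1640/Albumax erythrocyte culture, 37 C and 5% CO2. Inhibition is inferred from decreased luminescence after adding detection reagent.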
HCV confirm = HCV inhibition, cherry-pick confirmation; actives 78% (n = 640); Potency, µM (top dose mostly 41.8 µM), for the others: at the top dose activity, negative = inhibition, most hits filed as inhibitors; shares compounds with HCV inh; HCVcc-Cre infectious virus cell assay, luciferase, inhibition; also: nearly all actives have a fitted effect of over 80% in size
HCV host tox = counter-screen for HCV inhibitors: host cell cytotoxicity | Potency, µM (series often up to 41.8 µM), inactives show at the highest dose activity change, negative = cytotoxicity, hits mostly inhibitors | AID 720576 | HCV host cell line cytotoxicity counterscreen | shares compounds with HCV inh | actives 22% (n = 640);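 also: 44 h compound exposure; % is scaled to controls: 0 for no effect and ±100 for the full control effect; nearly all actives have a fitted effect of over 55% in size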
The depositor's hits bear a star; ? = inconclusive; · = no result given; [ ] = another dose, or the depositor's remark. Hits are enriched below; roughly 11% of the tested compounds scored in any of these assays. Calls follow the shape of the dose curve; as a rule, active = well fitted curve in the direction sought with a large enough effect; inconclusive = small, poorly fitted or top-dose-only effect, or another doubt; inactive = no such curve, though single readings can be large; an effect the other way counts as inactive or inconclusive. Potency is read from the fitted curve at half-maximal effect.

SMILES | AmpC inh no detg | AMA1-RON2 inh | AmpC detergent | Pf growth 96h | HCV inh | Pf growth 48h | HCV confirm | HCV host tox
COc1cc(OC)c(NC(=O)CN2CCCN(Cc3ccccc3C)S2(=O)=O)cc1Cl | · | · | -11% | · | · | · | · | ·
COc1cccc(CN2C(=O)c3ccccc3Sc3ccc(C(=O)N(C)Cc4ccccc4)cc32)c1 | · | · | 7% | · | · | · | · | ·
CN=c1sc2c(n1C)C(=O)c1ccccc1C2=O | · | -19% | · | · | ? | · | 31µM* | 28µM*
CCOc1cccc2cc(-c3nc4sc5c(c4c(=O)[nH]3)CCC(C)C5)c(=O)oc12 (stereo not drawn) | · | · | 17% | · | · | · | · | ·
Cn1c(SCc2ccc(F)cc2Cl)nc2ccccc2c1=O | -5% | 3% | ? | ? | ? | ? | 6.3µM* | 14µM*
Cc1nn(C)c(Nc2ccc(Br)cc2)c1Br | 0% | -8% | ? | 19% | 3.5µM* | ? | 5µM* | 8.9µM*
Cc1cc(C)cc(N=c2c([N+](=O)[O-])nn(-c3ccc(Cl)cc3)n2O)c1 | -21% | ? | 8% | -14% | ? | -7% | 16µM* | 22%
CCCN1C(=O)c2[nH]nc(-c3ccccc3O)c2C1c1ccc(OCc2ccccc2)c(OCC)c1 (stereo not drawn) | · | · | 19% | · | · | · | · | ·
O=C(NC1(C(F)(F)F)Oc2ccccc2O1)N1CCC2(CC1)OCCO2 | -13% | -4% | ? | ? | ? | -15% | ? | ?
CCCn1c(N)c(C(=O)COc2ccc(Br)cc2F)c(=O)n(C)c1=O | -5% | 21% | 3% | -16% | ? | ? | 22µM* | -21%
COC(=O)/C(C#N)=C\c1c(OC)[nH]c2ccccc12 | 1% | 0% | 0% | 31% | 4µM* | -10% | 11µM* | 23%
CCOc1cc(N2CCOCC2)c(OCC)cc1NC(=O)c1c(-c2ccccc2)noc1C | 202% | ? | 2% | ? | ? | ? | · | ·
Cc1cccc(NC(=O)CSc2nnc(CNC(=O)c3ccc(S(=O)(=O)N(C)C)cc3)n2-c2ccccc2)c1 | 120% | -8% | -4% | ? | ? | ? | · | ·
CC(C)(C)OC(=O)COc1cc(O)c2c(=O)cc(-c3ccccc3)oc2c1 | -14% | 0% | 1% | ? | ? | ? | 28µM* | -29%
CCc1ccc(CNC(=O)Cn2nc(C)n3c(cc4cc(C)ccc43)c2=O)cc1 | · | · | 12% | · | · | · | · | ·
CCCCN1CCc2nc(N3CCN(c4ncccn4)CC3)ncc2C1 | · | · | 12% | · | · | · | · | ·
CCOc1ccc(C(C)=O)cc1COc1ccc(-n2cnnn2)cc1 | -10% | -2% | ? | -4% | 2.8µM* | -20% | 0.31µM* | -22%
Cc1ccc(Cl)cc1N1CCN(CCCNC(=O)Cn2ncc3c([nH]c4ccccc43)c2=O)CC1 | · | · | 2% | · | · | · | · | ·
O=C(CCl)Nc1cc2[nH]c(=O)[nH]c2cc1Br | -19% | 4% | 1% | 7.4µM* | 6.3µM* | 2.3µM* | 16µM* | ?
CCC1Nc2ncnc(N3CCCCC3)c2N(Cc2ccccc2)C1=O (stereo not drawn) | 3% | 15% | ? | ? | -16% | ? | · | ·
Cc1ccc2oc(C(=O)N(Cc3sccc3C)C3CCS(=O)(=O)C3)c(C)c2c1 (stereo not drawn) | · | · | -3% | · | · | · | · | ·
O=C(CN(Cc1ccccc1)C1=NCCS1)c1ccc(Cl)cc1 | -19% | -9% | -3% | ? | 6.3µM* | -2% | 8.9µM* | -7%
COc1ccc(-c2cc(C(=O)Nc3c(C(=O)c4ccc(C)c(F)c4)oc4ccccc34)no2)cc1 | · | · | 11% | · | · | · | · | ·
Cc1ccc2c(c1)N(C(=O)CCC(=O)Nc1ccccc1Br)CC(C)O2 (stereo not drawn) | 11% | 0% | -20% | ? | -20% | -23% | · | ·
CCS(=O)(=O)N1CCc2cc(C(=O)Nc3cc(OC)c(Cl)cc3OC)ccc21 | · | · | 15% | · | · | · | · | ·
SMILES | AmpC inh no detg | AMA1-RON2 inh | AmpC detergent | Pf growth 96h | HCV inh | Pf growth 48h | HCV confirm | HCV host tox
CC1(C(=O)NS(=O)(=O)c2cccc(Cl)c2)CCN1C(=O)Cc1cc(F)ccc1F (stereo not drawn) | · | -2% | · | · | · | · | · | ·
COc1ccc(CCn2c(SCC(=O)Nc3cc(C)on3)nc3ccsc3c2=O)cc1OC | 0.32µM* | -17% | -1% | · | ? | 8.3µM* | ? | 25%
Cc1nc(-c2cnn(-c3ccccc3)c2)c2cc(C)oc2n1 | 70% | -2% | 1% | 27% | 7.1µM* | -19% | 16µM* | 46%
COc1ccc(-c2ccccc2)cc1NCc1ccccc1C | -44% | ? | -16% | ? | -15% | 68% | · | ·
c1cnc2c(c1)ccc1cccnc12 | -27% | -11% | ? | 3.3µM* | 8.9µM* | 5.9µM* | 7µM* | -65%
N#Cc1c(NC(=O)CSc2ncn[nH]2)sc2c1CCCC2 | -21% | 25% | 5% | · | ? | · | · | ·
O=C(CSc1n[nH]c(=O)[nH]c1=O)Nc1ccc2c(c1)C(=O)c1ccccc1C2=O | -42% | -6% | ? | 26% | 10% | 43% | · | ·
C=CCNC(=O)c1ccc(Cn2c(=S)[nH]c3cc4c(cc3c2=O)OCO4)cc1 | -29% | -39% | ? | 143% | ? | 9% | 2.5µM* | 21%
O=C(Nc1ccc2c(c1)Cc1ccccc1-2)c1cccnc1 | 28% | 0% | -8% | 63% | 6.3µM* | 43% | -22% | -23%
CN(C)CCCn1c(NC(=O)C2CCCCC2)nc2ccccc21 | -22% | 20% | 2% | 7% | ? | 23% | · | ·
COC(=O)C[C@]1(C(=O)OC)CN(C#N)N(c2ccc(Cl)cc2)C12c1ccccc1-c1ccccc12 | 108% | -2% | ? | 3.7µM* | 5.6µM* | 3.7µM* | 3.1µM* | 7.9µM*
CNC(=O)NC(=O)C(C)OC(=O)c1c2c(nc3ccccc13)/C(=C/c1cccs1)CC2 (stereo not drawn) | -35% | -6% | 4% | 33% | 2.8µM* | 35% | 1.8µM* | 18µM*
COc1cc(C)ccc1N(CCCN1C(=O)c2cccc3cccc(c23)C1=O)C(=O)c1cccs1 | -14% | 5%[11.6 µM] | -4% | 9.3µM* | 5.6µM* | ? | 13µM* | 36%
COc1ccc(NC(=O)COC(=O)c2c3c(nc4ccccc24)CCCC3)cc1Cl | -17% | 10% | -6% | · | 4.5µM* | 12µM* | 5µM* | 31µM*
O=C(Nc1cc(C(F)(F)F)ccc1N1CCCCC1)c1ccc(Br)o1 | -15% | 1% | ? | ? | 5µM* | ? | 14µM* | 8%
Brc1ccccc1-c1nc2c3ccccc3ncn2n1 | -15% | 56% | 0% | 294% | -24% | 332% | · | ·
